High-throughput results deposited in PubChem by several laboratories.
Sampled rows, rich in hits. Any-hit rate of the full collection: about 4.5%.
FBA Mtb inh: Mtb FBA enzyme inhibitors, primary screen, biochemical, fluorescence, strain H37Rv. purified M. tuberculosis FBA, fluorescence read-out. Fructose-bisphosphate aldolase (Mycobacterium tuberculosis (strain ATCC 25618 / H37Rv)), …. actives 2.3% (n = 360,000). inhibition, % at 1 µM. AID 588726, 2011;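 also: 0% = vehicle and 100% = reference inhibitor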
Target sequence (P9WQA3 whole entry, looked up): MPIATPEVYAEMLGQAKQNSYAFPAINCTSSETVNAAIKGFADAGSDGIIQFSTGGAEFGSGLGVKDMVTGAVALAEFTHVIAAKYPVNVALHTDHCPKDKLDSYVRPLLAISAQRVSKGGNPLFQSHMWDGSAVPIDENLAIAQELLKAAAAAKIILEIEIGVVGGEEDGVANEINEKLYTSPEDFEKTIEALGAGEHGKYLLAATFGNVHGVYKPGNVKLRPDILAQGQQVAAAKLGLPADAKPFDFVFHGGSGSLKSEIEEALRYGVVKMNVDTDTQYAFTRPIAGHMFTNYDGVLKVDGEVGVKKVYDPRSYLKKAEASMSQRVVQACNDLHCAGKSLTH
PrPC TRFRET: inhibitors of human cell surface prion protein PrPC, primary screen, cell-based, TR-FRET; actives 0.43% (n = 370,000); TR-FRET read-out; inhibition, % at 13.8 µM; AID 720596, 2013; Major prion protein (Homo sapiens), P04156; in the data active = inhibition above about 24%; also: 0% = median of the test wells and 100% = reference compound wells
GDH-TPI counter-1: GDH-TPI coupling enzyme inhibitors, primary screen, artefact control for M. tuberculosis FBA inhibitor project, biochemical, absorbance, full deck; actives 1.2% (n = 360,000); GDH-TPI coupled enzyme counterscreen, NADH absorbance; inhibition, % at 4.8 µM; in the data active = inhibition above about 30%;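 also: 0% = DMSO wells and 100% = wells lacking the enzyme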
PrP UTR inh: inhibition of PrP 5' UTR reporter expression. inhibition, % (test concentration not listed). actives 0.35% (n = 340,000). cell-based PrP 5' UTR mRNA reporter, plate reader; in the data active = inhibition above about 52%; also: 0 = median of the neutral control wells
BJeLR lethal: MLPCN primary cell-based screen for lethality selective to Ras in HRASV12 cells. actives 0.17% (n = 300,000). BJeLR (HRASV12) viability, CellTiter-Glo ATP luminescence, 48 h. inhibition, % (concentration not given with the values); in the data active = inhibition above about 50%; inconclusive = no clear call, values can overlap the other calls
PfHsp40 yeast: rescue of yeast from PfHsp40 toxicity, primary screen, S. cerevisiae, ATP luminescence; S. cerevisiae expressing PfHsp40, growth rescue; growth rescue, % at 12.5 µM; AID 504582, 2011; actives 0.68% (n = 340,000); in the data active = growth rescue above about 28%, passing the limit was not always enough; inconclusive = no clear call, values can overlap the other calls;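 also: yeast W303a lacking pdr1 and pdr3 grown in galactose medium; growth measured after three days at 30 °C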
Mtb FBA inh conf: M. tuberculosis aldolase blockers, biochemical, fluorescence, strain H37Rv, confirmation; purified M. tuberculosis FBA, fluorescence read-out; actives 78% (n = 5,600); inhibition, % at 1 µM; shares compounds with FBA Mtb inh;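 also: 0% = vehicle wells and 100% = reference inhibitor wells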
GDH-TPI counter-2: GDH-TPI coupling enzyme inhibitors, artefact control for M. tuberculosis FBA inhibitor project, biochemical, fluorescence, high throughput; shares compounds with FBA Mtb inh; GDH-TPI coupled enzyme counterscreen; inhibition, % at 1 µM; actives 81% (n = 5,600); in the data active = inhibition above about 10%
An asterisk follows results filed as active; ? = inconclusive; · = no result shown; + = active, no number. Rule as the data show it, unless noted: active = inhibition above about 27%; inactive = the rest.

SMILES | FBA Mtb inh | PrPC TRFRET | GDH-TPI counter-1 | PrP UTR inh | BJeLR lethal | PfHsp40 yeast | Mtb FBA inh conf | GDH-TPI counter-2
O=[N+]([O-])c1ccc(Nc2c3ccccc3nc3ccccc23)cc1 | 51* | 8 | 10 | 6 | 0 | · | 101* | 84*
COc1ccc(NC(=O)C2(C)Cc3c(-c4ccc5c(c4)OCO5)ccnc3O2)cn1 (stereo not given) | 42* | 8 | -4 | · | · | · | 169* | 124*
Cc1cc(NCCN2CCOCC2)n2c(nc3ccccc32)c1C#N | 58* | -16 | 6 | -4 | -2 | 1 | 104* | 81*
O=C(NC1CCCN(Cc2ccc(Cl)cc2)C1)c1cnc2ccccn2c1=O (stereo not given) | 55* | 3 | 24 | 5 | 17 | -1 | 118* | 82*
Cn1c(=O)c2cc(NC(=S)NC3CCCCC3)ccc2n1Cc1cccc(C(F)(F)F)c1 | 16 | 4 | 2 | · | · | · | · | ·
CC(C)CNC(=O)c1cccc(NC(=O)c2ccc(Cl)c([N+](=O)[O-])c2)c1 | 3 | -29 | 4 | -6 | 0 | 0 | · | ·
CC(C)CCn1c2ccccc2c2cc(CC(N)=O)ccc21 | 6 | 2 | 3 | 2 | -4 | 2 | · | ·
COc1ccc2oc(C(=O)OC(C)C(=O)N3CCC(C)CC3)c(C)c2c1 (stereo not given) | 44* | 3 | 10 | -16 | · | 0 | + | +
CCn1c(CNc2ccc(Cl)cc2)nnc1SCC(=O)NCc1ccccc1 | -4 | -5 | 5 | -4 | 1 | -1 | · | ·
COc1ccc2c(CN3CCCCCCC3)cc(=O)oc2c1 | 82* | -7 | · | · | · | · | 1 | 0
Cc1ccc(Oc2ccc(OCC(=O)NC(CC(C)C)C(=O)O)cc2)cc1 (stereo not given) | 3 | 3 | -11 | -7 | 20 | 0 | · | ·
Cc1ccc(-c2csc(NC(=O)CN3CC(C)OC(C)C3)n2)cc1 (stereo not given) | 42* | 7 | -2 | -4 | -5 | 1 | 88* | 67*
Cc1cc(S(N)(=O)=O)ccc1N=Cc1c(O)n(-c2ccccc2)c(=O)[nH]c1=O | -2 | 1 | 19 | -14 | -3 | -1 | · | ·
Nc1ccc(C(=O)N/N=C/c2ccc(N3CCOCC3)s2)cc1 | -1 | -13 | 18 | -23 | · | -1 | · | ·
CCOc1ccc(-n2c(SCC(=O)Nc3ccc(S(=O)(=O)Nc4cc(C)nc(C)n4)cc3)nnc2-c2ccc(C)cc2)cc1 | · | 3 | · | · | · | · | · | ·
COc1ccc2oc(C(=O)OCC(=O)NC3CCCC3)c(C)c2c1 | 38* | -3 | 8 | -18 | 5 | 0 | 132* | 113*
Cc1coc2c(C)c3oc(=O)c(CCC(=O)NCCCN4CCCC4=O)c(C)c3cc12 | 10 | -2 | 6 | -9 | -4 | 0 | · | ·
O=C(O)C(Oc1ccc2c(-c3ccccc3)cc(=O)oc2c1)c1ccccc1 (stereo not given) | 0 | -4 | 10 | -24 | 12 | -1 | · | ·
Nc1cccc2cc(S(=O)(=O)O)ccc12 | 39* | -17 | 16 | -14 | · | 1 | 5 | 5
COCCCNC(=O)C[C@H]1C[C@@]2(C(=O)OC)C(=C[C@H](C3CCCC3)O[C@@H]2C)N(CCC2=CCCCC2)C1=O | · | -10 | · | · | · | · | · | ·
CCOc1c2ccc(C(=O)NCCc3cccs3)cc2nn1CC | 58* | -4 | 11 | -67 | -3 | -1 | 28* | 18*
Cc1nnc(C)n1N1C(=O)c2cccc3cccc(c23)C1=O | 62* | -15 | 24 | -18 | -2 | -1 | 17 | 10*
O=C(NCCCN1CCN(c2ccc(F)cc2)CC1)Nc1ccccc1 | · | -10 | · | · | · | · | · | ·
CCCCN(CC)C(=O)c1cc2c(=O)n3cccc(C)c3nc2s1 | 70* | 0 | 11 | -11 | -2 | 0 | + | 167*
CCOC(=O)C1(Cc2cccc(OC)c2)CCN(Cc2ccc(C)s2)CC1 | -3 | 4 | 11 | -5 | 6 | -1 | · | ·
Cc1ccc(CNC(=S)Nc2ccc3c(c2)c(=O)n(C)n3Cc2cccc(C(F)(F)F)c2)cc1 | 36* | 17 | 13 | · | · | · | 141* | 101*
O=C(NCCCN1CCCC1=O)c1cccc(S(=O)(=O)Nc2ccccc2Cl)c1 | -1 | 4 | 1 | · | · | 0 | · | ·
